In the supplement of paper PMC10849652:
Of roughly 8,800 targets only a part is listed; those with a hit were picked by preference. About 0.5% of all pairs of compound and target were hits.

Key:
Assay in all cases: log2 fold change, soluble protein after heating vs DMSO (PISA); higher = thermal stabilisation; K562 lysate, 10 uM; active = over 0.2 and 3.5 SD of the protein, either way, in both replicates (recomputed)
vemurafenib = compound: CCCS(=O)(=O)Nc1ccc(F)c(C(=O)c2c[nH]c3ncc(-c4ccc(Cl)cc4)cc23)c1F [vemurafenib]
Procedure, shortened: (§1)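 Log-two fold change in thermal stability relative to solvent controls is reported from duplicates. For each sample, crude K562 extract from dounce-homogenised pellets in PBS pH 7.4 with 1 mM MgCl2, at 1 mg/mL protein, was treated with 10 μM compound for 30 min. Aliquots heated for 3 min across 48°C-58°C were pooled, brought to 0.5% NP-40 at 4°C and cleared at 21,000xg for 90 min. The supernatant was quantified by TMTpro 16plex LC-MS/MS with channel sums equalised.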

[1] = compound: CCCS(=O)(=O)Nc1ccc(F)c(C(=O)c2c[nH]c3ncc(Cl)cc23)c1F
Procedure, shortened: as §1

barasertib = compound: CCN(CCCOc1ccc2c(Nc3cc(CC(=O)Nc4cccc(F)c4)[nH]n3)ncnc2c1)CCOP(=O)(O)O [barasertib]
Procedure, shortened: as §1

[2] = compound: CC[C@@H]1C(=O)N(C)c2cnc(Nc3ccc(C(=O)NC4CCN(C)CC4)cc3OC)nc2N1C1CCCC1
Procedure, shortened: as §1

volasertib = compound: CC[C@@H]1C(=O)N(C)c2cnc(Nc3ccc(C(=O)N[C@H]4CC[C@H](N5CCN(CC6CC6)CC5)CC4)cc3OC)nc2N1C(C)C [volasertib]
Procedure, shortened: as §1

[3] = compound: CCn1c(C(=O)N(C2CC2)C2CC2)cc2c3c(ncn3C)c(Nc3cc(C)n(C)n3)nc21
Procedure, shortened: as §1

[4] = compound: CCn1cc(-c2ccnc3[nH]c(-c4cccc(CN(C)C)c4)cc23)c(-c2ccc(NC(=O)N(C)C)cc2)n1
Procedure, shortened: as §1

[5] = compound: CN1CCC(CNc2ccc3ncc(-c4cccc(OC(F)(F)F)c4)n3n2)CC1
Procedure, shortened: as §1

saracatinib = compound: CN1CCN(CCOc2cc(OC3CCOCC3)c3c(Nc4c(Cl)ccc5c4OCO5)ncnc3c2)CC1 [saracatinib]
Procedure, shortened: as §1

sotrastaurin = compound: CN1CCN(c2nc(C3=C(c4c[nH]c5ccccc45)C(=O)NC3=O)c3ccccc3n2)CC1 [sotrastaurin]
Procedure, shortened: as §1

alvocidib = compound: CN1CC[C@H](c2c(O)cc(O)c3c(=O)cc(-c4ccccc4Cl)oc23)[C@H](O)C1 [alvocidib]
Procedure, shortened: as §1

Tubastatin A = compound: CN1CCc2c(c3ccccc3n2Cc2ccc(C(=O)NO)cc2)C1 [Tubastatin A]
Procedure, shortened: as §1

[6] = compound: CNC(=O)C1=CC=CC=C1NC2=NC(=NC=C2Cl)NC3=C(C=C(C=C3)N4CCOCC4)OC
Procedure, shortened: as §1

defactinib = compound: CNC(=O)c1ccc(Nc2ncc(C(F)(F)F)c(NCc3nccnc3N(C)S(C)(=O)=O)n2)cc1 [defactinib]
Procedure, shortened: as §1

[7] = compound: CNc1nc(-c2ccc3c(N)n[nH]c3c2)cc(N2C[C@@H](C(=O)NC3CCCCC3)CC[C@H]2C)n1
Procedure, shortened: as §1

encorafenib = compound: COC(=O)N[C@@H](C)CNc1nccc(-c2cn(C(C)C)nc2-c2cc(Cl)cc(NS(C)(=O)=O)c2F)n1 [encorafenib]
Procedure, shortened: as §1

[8] = compound: COC(=O)[C@H](CCSC)NC(=O)C1=C(C=C(C=C1)NC[C@H](CS)N)C2=CC=CC=C2
Procedure, shortened: as §1

alisertib = compound: COc1cc(Nc2ncc3c(n2)-c2ccc(Cl)cc2C(c2c(F)cccc2OC)=NC3)ccc1C(=O)O [alisertib]
Procedure, shortened: as §1

[9] = compound: COc1cc2nc(-c3cc(F)ccc3O)nc(N[C@@H]3CNC[C@H]3C(C)(C)O)c2cc1OC
Procedure, shortened: as §1

gefitinib = compound: COc1cc2ncnc(Nc3ccc(F)c(Cl)c3)c2cc1OCCCN1CCOCC1 [gefitinib]
Procedure, shortened: as §1

Measured: log2 fold change

UBE2H (UniProt P62256)
Chain of UniProt P62256 (P62256 whole entry, looked up): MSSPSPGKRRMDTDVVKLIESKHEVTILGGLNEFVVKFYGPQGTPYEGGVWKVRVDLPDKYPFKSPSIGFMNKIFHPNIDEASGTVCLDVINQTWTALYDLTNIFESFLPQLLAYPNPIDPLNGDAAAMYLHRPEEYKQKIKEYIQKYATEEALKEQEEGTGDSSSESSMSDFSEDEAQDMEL
active: [5] -0.227
inactive: vemurafenib -0.032 | [1] -0.013 | barasertib -0.006 | [2] 0.011 | volasertib 0.004 | [3] -0.055 | [4] 0.166 | saracatinib -0.056 | sotrastaurin -0.02 | alvocidib 0.11 | Tubastatin A 0.076 | [6] -0.03 | defactinib 0.025 | [7] -0.061 | encorafenib 0.001 | [8] -0.01 | alisertib 0.004 | [9] -0.029 | gefitinib 0.044

TOPBP1 (UniProt Q92547)
Chain of UniProt Q92547 (Q92547 whole entry, looked up): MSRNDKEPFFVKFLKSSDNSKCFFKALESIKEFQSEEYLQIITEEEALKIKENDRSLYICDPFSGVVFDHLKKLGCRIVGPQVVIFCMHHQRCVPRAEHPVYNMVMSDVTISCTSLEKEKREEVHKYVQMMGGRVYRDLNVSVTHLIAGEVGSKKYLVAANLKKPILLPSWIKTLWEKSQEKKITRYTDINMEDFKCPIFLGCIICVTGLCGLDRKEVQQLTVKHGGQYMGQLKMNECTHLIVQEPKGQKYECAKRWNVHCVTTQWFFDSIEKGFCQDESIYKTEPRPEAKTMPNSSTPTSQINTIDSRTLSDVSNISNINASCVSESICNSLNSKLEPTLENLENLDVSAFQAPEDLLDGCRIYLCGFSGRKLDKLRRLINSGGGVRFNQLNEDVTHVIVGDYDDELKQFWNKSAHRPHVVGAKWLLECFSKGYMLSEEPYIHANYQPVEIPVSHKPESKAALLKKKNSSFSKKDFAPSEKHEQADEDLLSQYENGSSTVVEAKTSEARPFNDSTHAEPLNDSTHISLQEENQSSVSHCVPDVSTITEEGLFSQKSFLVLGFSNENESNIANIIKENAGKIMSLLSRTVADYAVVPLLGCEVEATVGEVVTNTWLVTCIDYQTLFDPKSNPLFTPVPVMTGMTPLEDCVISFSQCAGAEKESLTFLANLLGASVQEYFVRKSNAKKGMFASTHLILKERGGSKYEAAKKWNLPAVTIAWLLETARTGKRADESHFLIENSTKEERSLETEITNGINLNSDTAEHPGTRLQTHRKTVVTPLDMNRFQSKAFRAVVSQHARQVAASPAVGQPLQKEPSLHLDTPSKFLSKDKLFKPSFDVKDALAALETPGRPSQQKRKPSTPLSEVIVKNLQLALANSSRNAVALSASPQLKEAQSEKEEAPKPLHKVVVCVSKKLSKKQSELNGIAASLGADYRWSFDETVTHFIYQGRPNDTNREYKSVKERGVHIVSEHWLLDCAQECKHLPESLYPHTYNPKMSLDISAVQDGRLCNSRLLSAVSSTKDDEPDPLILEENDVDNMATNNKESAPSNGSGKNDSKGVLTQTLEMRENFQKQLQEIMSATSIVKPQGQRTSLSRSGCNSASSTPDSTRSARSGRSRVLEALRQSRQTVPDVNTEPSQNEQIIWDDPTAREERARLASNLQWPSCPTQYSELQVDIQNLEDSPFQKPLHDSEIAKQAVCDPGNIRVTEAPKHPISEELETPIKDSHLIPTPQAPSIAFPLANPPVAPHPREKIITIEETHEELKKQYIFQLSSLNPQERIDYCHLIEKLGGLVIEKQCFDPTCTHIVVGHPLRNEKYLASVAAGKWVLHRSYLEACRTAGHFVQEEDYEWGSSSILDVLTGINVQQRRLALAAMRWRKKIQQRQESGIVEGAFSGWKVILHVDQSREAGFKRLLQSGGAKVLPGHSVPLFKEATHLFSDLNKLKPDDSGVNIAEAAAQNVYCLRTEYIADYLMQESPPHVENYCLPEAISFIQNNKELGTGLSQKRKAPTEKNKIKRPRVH
inactive: vemurafenib 0.024 | [1] -0.08 | barasertib 0.018 | [2] 0.012 | volasertib -0.079 | [3] -0.029 | [5] -0.071 | saracatinib -0.003 | sotrastaurin 0.02 | alvocidib 0.024 | Tubastatin A -0.067 | [6] 0.033 | defactinib 0.047 | [7] 0.01 | encorafenib -0.024 | [8] 0.108 | alisertib -0.039 | [9] 0.034 | gefitinib 0.008
active: [4] 0.305

UBXN6 (UniProt Q9BZV1)
inactive: vemurafenib 0.046 | [1] -0.192 | barasertib -0.007 | [2] -0.025 | volasertib -0.075 | [3] -0.001 | [4] 0.008 | [5] -0.015 | saracatinib -0.03 | sotrastaurin 0.025 | alvocidib 0.014 | Tubastatin A -0.087 | [6] 0.03 | defactinib -0.019 | [7] 0.055 | encorafenib 0.042 | [8] 0.104 | alisertib 0.017 | [9] 0.006 | gefitinib 0.006

TRMT2A (UniProt Q8IZ69)
Chain of UniProt Q8IZ69 (Q8IZ69 whole entry, looked up): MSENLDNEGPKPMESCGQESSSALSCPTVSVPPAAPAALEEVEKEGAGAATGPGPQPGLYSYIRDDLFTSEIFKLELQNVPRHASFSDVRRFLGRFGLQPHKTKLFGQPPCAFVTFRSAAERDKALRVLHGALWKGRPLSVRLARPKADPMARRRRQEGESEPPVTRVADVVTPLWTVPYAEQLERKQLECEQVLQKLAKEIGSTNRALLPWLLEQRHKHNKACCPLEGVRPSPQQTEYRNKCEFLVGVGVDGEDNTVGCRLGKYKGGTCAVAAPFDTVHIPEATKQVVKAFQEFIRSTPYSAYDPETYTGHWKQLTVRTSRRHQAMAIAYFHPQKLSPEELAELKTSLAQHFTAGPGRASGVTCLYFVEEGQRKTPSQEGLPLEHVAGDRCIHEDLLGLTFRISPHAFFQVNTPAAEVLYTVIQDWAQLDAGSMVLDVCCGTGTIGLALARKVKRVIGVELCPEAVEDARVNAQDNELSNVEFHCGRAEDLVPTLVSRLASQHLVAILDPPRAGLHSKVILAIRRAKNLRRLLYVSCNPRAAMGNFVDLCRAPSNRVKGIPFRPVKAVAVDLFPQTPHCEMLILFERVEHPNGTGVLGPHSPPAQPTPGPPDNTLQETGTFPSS
inactive: vemurafenib -0.028 | [1] 0.004 | barasertib 0.016 | [2] -0.019 | volasertib -0.045 | [3] 0.005 | [4] -0.016 | [5] 0.009 | saracatinib -0.007 | sotrastaurin 0.002 | alvocidib -0.014 | Tubastatin A -0.144 | [6] 0.019 | defactinib 0.041 | [7] -0.018 | encorafenib 0.019 | [8] 0.098 | alisertib 0.043 | [9] 0.007 | gefitinib 0.007

THEMIS2 (UniProt Q5TEJ8)
Chain of UniProt Q5TEJ8 (Q5TEJ8 whole entry, looked up): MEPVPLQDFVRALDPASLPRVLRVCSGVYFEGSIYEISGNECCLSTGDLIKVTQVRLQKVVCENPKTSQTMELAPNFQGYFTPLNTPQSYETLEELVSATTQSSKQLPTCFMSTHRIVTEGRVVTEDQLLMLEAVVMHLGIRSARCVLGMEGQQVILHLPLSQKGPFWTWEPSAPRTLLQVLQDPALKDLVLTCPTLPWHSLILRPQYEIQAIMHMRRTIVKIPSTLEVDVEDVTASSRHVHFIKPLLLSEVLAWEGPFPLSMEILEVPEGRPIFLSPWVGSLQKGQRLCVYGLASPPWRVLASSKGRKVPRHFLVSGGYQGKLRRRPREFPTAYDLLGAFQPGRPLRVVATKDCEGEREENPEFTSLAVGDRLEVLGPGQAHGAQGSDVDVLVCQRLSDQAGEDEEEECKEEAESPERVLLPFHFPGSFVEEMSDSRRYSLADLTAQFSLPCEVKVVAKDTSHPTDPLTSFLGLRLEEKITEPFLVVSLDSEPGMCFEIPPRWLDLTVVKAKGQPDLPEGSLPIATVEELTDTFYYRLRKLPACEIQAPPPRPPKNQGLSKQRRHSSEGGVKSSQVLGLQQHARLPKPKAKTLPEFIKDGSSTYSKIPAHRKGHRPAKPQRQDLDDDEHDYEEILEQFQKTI
inactive: vemurafenib -0.004 | [1] 0.11 | barasertib -0.052 | [2] 0.016 | volasertib 0.132 | [3] 0.015 | [4] -0.019 | [5] 0.004 | saracatinib 0.01 | sotrastaurin -0.016 | alvocidib -0.036 | Tubastatin A -0.069 | [6] 0.024 | defactinib 0.028 | [7] 0 | encorafenib -0.027 | [8] 0.023 | alisertib 0.052 | [9] -0.159 | gefitinib 0.025

TOR3A (UniProt Q9H497)
Chain of UniProt Q9H497 (Q9H497 whole entry, looked up): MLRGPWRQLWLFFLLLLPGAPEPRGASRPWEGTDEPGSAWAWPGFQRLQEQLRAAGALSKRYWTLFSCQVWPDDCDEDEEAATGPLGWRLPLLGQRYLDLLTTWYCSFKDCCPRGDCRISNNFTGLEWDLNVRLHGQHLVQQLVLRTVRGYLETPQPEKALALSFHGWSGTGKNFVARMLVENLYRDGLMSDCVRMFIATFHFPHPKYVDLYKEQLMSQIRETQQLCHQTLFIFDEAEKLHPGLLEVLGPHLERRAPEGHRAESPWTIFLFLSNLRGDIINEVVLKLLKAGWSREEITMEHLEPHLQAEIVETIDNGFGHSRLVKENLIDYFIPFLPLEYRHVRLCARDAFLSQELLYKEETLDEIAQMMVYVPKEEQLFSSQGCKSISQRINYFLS
inactive: vemurafenib -0.001 | [1] -0.11 | barasertib -0.031 | [2] -0.013 | volasertib -0.05 | [3] -0.006 | [4] -0.123 | [5] 0.057 | saracatinib 0.014 | sotrastaurin 0.03 | alvocidib 0.01 | Tubastatin A -0.016 | [6] 0.004 | defactinib 0.01 | [7] 0.019 | encorafenib 0.006 | [8] -0.006 | alisertib 0.032 | [9] -0.367 | gefitinib 0.018

UBA1 (UniProt P22314)
Chain of UniProt P22314 (P22314 whole entry, looked up): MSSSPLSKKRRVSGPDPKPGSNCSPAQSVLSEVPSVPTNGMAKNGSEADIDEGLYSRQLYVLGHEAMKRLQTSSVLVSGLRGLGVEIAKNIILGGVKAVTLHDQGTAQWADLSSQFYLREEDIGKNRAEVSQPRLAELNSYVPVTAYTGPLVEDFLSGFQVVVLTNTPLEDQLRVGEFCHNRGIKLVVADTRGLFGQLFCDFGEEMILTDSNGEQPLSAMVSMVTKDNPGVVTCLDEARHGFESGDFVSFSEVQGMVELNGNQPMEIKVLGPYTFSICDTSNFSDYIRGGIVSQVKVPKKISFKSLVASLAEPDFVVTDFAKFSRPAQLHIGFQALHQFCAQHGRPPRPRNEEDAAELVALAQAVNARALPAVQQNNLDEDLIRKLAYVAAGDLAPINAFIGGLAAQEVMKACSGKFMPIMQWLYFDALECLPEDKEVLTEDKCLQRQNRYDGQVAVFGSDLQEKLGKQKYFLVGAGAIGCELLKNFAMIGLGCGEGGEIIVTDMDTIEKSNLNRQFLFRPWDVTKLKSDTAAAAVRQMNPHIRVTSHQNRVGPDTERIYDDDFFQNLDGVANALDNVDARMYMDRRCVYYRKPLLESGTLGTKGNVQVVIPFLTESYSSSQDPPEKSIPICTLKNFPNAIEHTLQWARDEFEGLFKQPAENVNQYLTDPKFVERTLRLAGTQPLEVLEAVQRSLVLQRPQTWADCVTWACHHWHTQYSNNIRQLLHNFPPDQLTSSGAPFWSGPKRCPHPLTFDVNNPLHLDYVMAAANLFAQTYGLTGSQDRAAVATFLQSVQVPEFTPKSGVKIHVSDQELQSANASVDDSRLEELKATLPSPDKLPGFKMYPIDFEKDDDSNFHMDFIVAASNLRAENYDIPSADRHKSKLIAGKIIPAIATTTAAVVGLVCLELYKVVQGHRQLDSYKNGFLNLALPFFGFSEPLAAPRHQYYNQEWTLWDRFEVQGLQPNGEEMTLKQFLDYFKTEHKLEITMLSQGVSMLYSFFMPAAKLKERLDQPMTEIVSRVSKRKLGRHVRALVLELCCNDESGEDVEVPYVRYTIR
inactive: vemurafenib 0.018 | [1] 0.005 | barasertib 0.023 | [2] -0.063 | volasertib -0.036 | [3] -0.006 | [4] -0.027 | [5] 0.004 | saracatinib -0.02 | sotrastaurin 0.008 | alvocidib 0.012 | Tubastatin A -0.082 | [6] 0.007 | defactinib -0.011 | [7] -0.026 | encorafenib -0.017 | [8] 0.139 | alisertib 0.001 | [9] 0.002 | gefitinib -0.01

TYMS (UniProt P04818)
inactive: vemurafenib -0.009 | [1] 0.006 | barasertib 0.022 | [2] -0.053 | volasertib -0.041 | [3] -0.004 | [4] -0.035 | [5] -0.064 | saracatinib 0 | sotrastaurin 0.008 | alvocidib 0.015 | Tubastatin A -0.023 | [6] 0.017 | defactinib 0.002 | [7] -0.018 | encorafenib 0.013 | [8] -0.006 | alisertib 0.021 | [9] 0.006 | gefitinib -0.024

TRMT12 (UniProt Q53H54)
Chain of UniProt Q53H54 (Q53H54 whole entry, looked up): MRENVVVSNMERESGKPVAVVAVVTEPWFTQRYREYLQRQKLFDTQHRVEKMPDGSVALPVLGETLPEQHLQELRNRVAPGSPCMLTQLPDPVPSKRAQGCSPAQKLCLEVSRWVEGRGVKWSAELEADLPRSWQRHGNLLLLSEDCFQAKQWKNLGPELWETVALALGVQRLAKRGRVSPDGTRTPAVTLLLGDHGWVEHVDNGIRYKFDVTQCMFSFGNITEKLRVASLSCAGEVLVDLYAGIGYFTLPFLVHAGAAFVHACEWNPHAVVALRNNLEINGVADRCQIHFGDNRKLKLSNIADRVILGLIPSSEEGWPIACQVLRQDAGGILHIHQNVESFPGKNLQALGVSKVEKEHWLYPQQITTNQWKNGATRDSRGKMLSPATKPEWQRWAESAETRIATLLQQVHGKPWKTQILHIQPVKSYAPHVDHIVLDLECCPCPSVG
inactive: vemurafenib 0.059 | [1] -0.009 | barasertib 0.068 | [2] -0.17 | volasertib -0.052 | [3] 0.047 | [4] -0.303 | [5] 0.281 | saracatinib -0.021 | sotrastaurin -0.047 | alvocidib -0.022 | Tubastatin A -0.106 | [6] -0.113 | defactinib -0.058 | [7] 0.007 | encorafenib 0.041 | [8] 0.088 | alisertib -0.031 | [9] 0.018 | gefitinib 0.123
